Assay outcomes: PubChem BioAssay, several laboratories
ADAM10 inh = inhibitors of human ADAM10. recombinant ADAM10, EDANS/DABCYL FRET peptide cleavage, 3 h. inhibition, % at 7 µM. hit rate 0.62% among 370,000. AID 720582;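 active means inhibition above a per-campaign cutoff equal to the mean of compounds falling between control-based bounds plus 3 SD, cut at about 20% in these data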;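 further: 0% = DMSO wells while the 100% control is not disclosed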
ADAM17 inh = inhibits human ADAM17. recombinant ADAM17, EDANS/DABCYL FRET peptide cleavage. inhibition, % at 6.95 µM. hit rate 0.83% among 370,000;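 active means inhibition above the mean of compounds lying between control limits plus 3 SD, set per campaign, cut at about 8.5% in these data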;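 further: 0% = DMSO-only wells as the low control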
Target sequence (P78536 215-824 limits assumed): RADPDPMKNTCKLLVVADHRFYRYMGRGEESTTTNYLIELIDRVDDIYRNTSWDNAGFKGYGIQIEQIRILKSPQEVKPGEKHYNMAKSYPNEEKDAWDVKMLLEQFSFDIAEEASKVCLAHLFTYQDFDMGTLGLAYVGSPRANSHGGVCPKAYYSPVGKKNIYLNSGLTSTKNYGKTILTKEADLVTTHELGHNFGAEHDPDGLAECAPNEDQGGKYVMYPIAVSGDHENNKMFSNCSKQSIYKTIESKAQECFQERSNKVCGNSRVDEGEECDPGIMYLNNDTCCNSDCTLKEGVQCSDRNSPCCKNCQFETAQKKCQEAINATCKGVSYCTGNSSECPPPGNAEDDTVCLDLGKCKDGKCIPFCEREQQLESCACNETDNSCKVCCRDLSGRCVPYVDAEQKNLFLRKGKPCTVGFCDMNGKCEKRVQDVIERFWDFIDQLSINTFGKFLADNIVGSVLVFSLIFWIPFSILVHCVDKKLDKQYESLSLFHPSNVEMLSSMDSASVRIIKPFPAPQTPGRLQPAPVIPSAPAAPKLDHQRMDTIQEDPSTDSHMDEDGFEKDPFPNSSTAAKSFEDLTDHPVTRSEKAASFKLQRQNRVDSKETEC
NRP1-CendR mod = modulators of CendR peptide binding to human neuropilin-1. FAM-RPARPAR peptide binding to NRP-1, fluorescence polarization. O14786. inhibition, % at 25 µM. hit rate 0.85% among 360,000. AID 602438;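 active means inhibition or corrected inhibition above about 18%, plus a signal ratio from 0.5 to 1.5, limit read from the data, passing the limit was not always enough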
A3G deaminase = inhibitors of human APOBEC3G DNA deaminase; Q9HC16; recombinant A3G, ssDNA deamination FAM/TAMRA fluorescence; inhibition, % at 20 µM; hit rate 0.28% among 330,000; AID 493012;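 active means inhibition of at least 40% at 20 µM, with no more than 30% in the related APOBEC3A deaminase screen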;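 further: plate controls were DMSO wells with A3G for no effect and wells lacking A3G enzyme for full effect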
APOBEC3A inh = inhibitors of human APOBEC3A DNA deaminase; AID 493011; recombinant A3A, FAM/TAMRA ssDNA deamination fluorescence; inhibition, % at 20 µM; P31941; hit rate 0.41% among 330,000;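 active means at least 40% inhibition at 20 µM here, with at most 30% in a related deaminase screen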;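 further: plate controls were A3A with DMSO for no effect and wells lacking A3A enzyme for full effect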
ADAM10 confirm = human ADAM10 inhibition, confirmation. shares compounds with ADAM10 inh. ADAM10 QFRET peptide cleavage, EDANS fluorescence. hit rate 1% among 2,100. AID 743208. inhibition, % at 6.95 µM;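 active means inhibition above about 20% chosen separately for each screening run, limit read from the data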;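 further: 0% = DMSO wells and 100% = marimastat wells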
ADAM17 ctr = ADAM17 inhibition, counter-screen for ADAM10 exosite hits | ADAM17 QFRET peptide cleavage, EDANS fluorescence | inhibition, % at 6.95 µM | hit rate 0.5% among 2,100 | shares compounds with ADAM10 inh | AID 743214;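 active means mean triplicate inhibition above the solvent-only control wells' mean plus 3 SD, cut at about 12% in these data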;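 further: 0% = DMSO wells and 100% = marimastat wells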
ADAM10 counter = inhibits human ADAM10 in ADAM17 exosite counter-screen | recombinant ADAM10, EDANS/DABCYL FRET peptide cleavage, 3 h | inhibition, % at 6.95 µM | shares compounds with ADAM17 inh | AID 743256 | hit rate 47% among 2,900;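 active means mean inhibition over the triplicate runs exceeds the activity threshold set in the earlier primary screen, cut at about 20% in these data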;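 further: 0% = DMSO wells and 100% = marimastat wells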
ADAM17 confirm = human ADAM17 inhibition, confirmation; inhibition, % at 6.95 µM; shares compounds with ADAM17 inh; recombinant ADAM17, EDANS/DABCYL QFRET peptide cleavage; hit rate 65% among 2,900; AID 743257;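 active means mean inhibition across replicates above the hit cutoff set in the primary screen, cut at about 8.5% in these data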;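 further: 0% = DMSO wells and 100% = marimastat wells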
The depositor's hits bear a star; / = no result shown. Shown are actives, neighbours in structure and some others; about 2.4% of the full set was active somewhere.

SMILES	ADAM10 inh	ADAM17 inh	NRP1-CendR mod	A3G deaminase	APOBEC3A inh	ADAM10 confirm	ADAM17 ctr	ADAM10 counter	ADAM17 confirm
Cc1ccc(C(=O)N2CCN(C3c4cccc5cccc(c45)C3NS(=O)(=O)c3ccccc3)CC2)cc1 (centres undefined)	24.3*	11.2*	19.2	-5.9	-0.5	7.1	2.5	18.6	11.9*
OC(c1cc(F)cc(Cl)c1)c1ncc(-c2ccc(Cl)cc2)[nH]1 (centres undefined)	29.1*	17.3*	11.2	/	/	4.8	0.3	21.4*	11.2*
CC(=O)n1cc([C@@H]2C=C(C(=O)Nc3ccccc3)O[C@H](OCc3ccc(CO)cc3)C2)c2ccccc21	31.0*	8.9*	9.2	-8.8	-2.1	7.2	2.6	12.5	13.6*
Cc1ccc(C(=O)NNC(=S)NC(=O)c2ccc(Cl)cc2)cc1	19.8*	12.4*	-4.7	-3.7	-0.2	0.7	0.8	12.5	6.6
COc1cc(C(c2c(C)[nH][nH]c2=O)c2c(C)[nH][nH]c2=O)cc([N+](=O)[O-])c1O	20.3*	10.3*	16.3	-4.8	-2.5	5.3	0.1	3.3	0.4
COc1ccc(C(C(=O)N(C)C2CCCC2)N(Cc2ccc(F)cc2)C(=O)c2ncn[nH]2)cc1OC (centres undefined)	-12.8	-4.5	/	/	/	/	/	/	/
Cc1ccc2ccccc2[n+]1CCCS(=O)(=O)[O-]	-22.0	-10.6	-0.1	0.3	7.5	/	/	/	/
O=S1(=O)c2c(NCc3ccco3)cccc2Oc2ccccc2CN1Cc1cn(Cc2ccccc2C(F)(F)F)nn1	-9.7	-1.8	/	/	/	/	/	/	/
Cc1ccc(S(=O)(=O)c2cccc(S(=O)(=O)N3CCCC3)c2)cc1S(=O)(=O)N1CCCC1	29.4*	17.1*	-5.2	-6.0	2.5	-0.6	0.1	17.1	8.0
O=C(NCc1ccccc1)c1c[nH]c2ccc(F)cc2c1=O	3.6	-3.5	-3.6	0.8	0.2	/	/	/	/
N#CC(C#N)=C1C=C2C=C(N3CCOCC3)CCC2CC1 (centres undefined)	-22.1	-5.3	123.2	/	/	/	/	/	/
FC(F)(F)c1cccc(NC(=S)NCc2ccc(Cl)cc2)c1	22.3*	9.1*	-0.3	-1.3	0.0	2.9	2.3	26.1*	15.0*
CC1(C(=O)OCC(=O)Nc2nc(-c3ccc(F)c(F)c3)cs2)CC1(Cl)Cl (centres undefined)	20.7*	9.3*	16.0	-1.3	1.0	8.3	2.4	24.4*	15.6*
CCCCCCCCNS(=O)(=O)/C=C/c1ccc(OC)cc1CNC(=O)OC(C)(C)C	7.4	4.0	/	/	/	/	/	/	/
C#CCN1CC(N(C)CCOC(=O)c2ccc(F)cc2)CS1(=O)=O (centres undefined)	7.0	-0.3	/	/	/	/	/	/	/
COC(=O)C1=C(C)N(Cc2cccc(C(F)(F)F)c2)C(=NCc2ccc(OC)cc2)NC1c1ccc(F)cc1 (centres undefined)	2.1	-0.2	/	/	/	/	/	/	/
OC(CNCC(c1ccc(Cl)cc1Cl)c1c[nH]c2ccccc12)c1ccccc1 (centres undefined)	26.4*	12.2*	-3.2	-8.8	0.5	13.0	4.2	36.9*	17.0*
O=C(/C=C/c1ccc(O)c(O)c1)c1ccc(S(=O)(=O)N2CCCCCC2)cc1	34.3*	18.3*	21.5*	-1.1	2.6	5.6	1.6	26.9*	16.7*
CCOc1cc(/C=N/NC(=O)CNc2cccc(C)c2)ccc1OC(=O)c1ccccc1	25.0*	11.7*	-0.7	-2.3	1.8	8.4	2.8	33.1*	16.0*
CC(C)[C@H](NC(=O)C1CC1)C(=O)N1CCC[C@H]1C(=O)NCc1ccccc1	1.2	-2.5	/	/	/	/	/	/	/
CCOC(=O)c1cc(=O)cc(C(=O)OCC)o1	1.9	1.9	2.4	-1.6	-1.3	/	/	/	/
COc1cc(/C=N/NC(=O)Cc2csc(C)n2)ccc1OCC(C)C	7.1	2.1	7.1	-0.2	17.9	/	/	/	/
COCCCN1C(=O)[C@H](CC(=O)NCCc2ccccc2OC)[C@]2(C(=O)OC)CCCCC=C12	-4.9	-2.4	/	/	/	/	/	/	/
CC1(c2nnnn2Cc2ccccc2)CSCC(=O)N1Cc1cccs1 (centres undefined)	2.7	2.2	/	/	/	/	/	/	/
C[C@@H]1CN([C@@H](C)CO)C(=O)c2cccc(NS(C)(=O)=O)c2O[C@H]1CN(C)Cc1ccc(Oc2ccccc2)cc1	-11.8	-3.6	7.3	-4.4	-2.5	/	/	/	/
SMILES	ADAM10 inh	ADAM17 inh	NRP1-CendR mod	A3G deaminase	APOBEC3A inh	ADAM10 confirm	ADAM17 ctr	ADAM10 counter	ADAM17 confirm
CC(C)(C)OC(=O)N1CCC(N[C@@H](Cc2ccccc2)C(=O)NCCc2c[nH]c3ccccc23)(C(=O)NC2CCCCC2)CC1	23.8*	10.4*	/	/	/	6.9	1.5	34.0*	19.4*
COc1ccc(-c2cc(C(=O)NN)n(-c3ccccc3)n2)cc1	14.8	5.0	-6.5	-0.4	4.8	/	/	/	/
CCOC(=O)C(Cc1nc(OCc2ccccc2)cc(OCc2ccccc2)n1)=NO	28.4*	8.8*	-8.2	/	/	8.7	3.1	23.6*	12.1*
O=C(Cc1cccc2ccccc12)Nc1ccc(OC(F)F)c(Cl)c1	22.8*	9.9*	15.6	-9.6	-2.9	5.8	1.9	29.7*	19.9*
O=C(Cc1ccccc1Cl)NCCN1C(=O)C2C3C=CC(C3)C2C1=O (centres undefined)	-10.2	-4.9	/	/	/	/	/	/	/
COC(=O)[C@]12C[C@H](CC(=O)NCc3cccc(C(F)(F)F)c3)C(=O)N(Cc3ccco3)C1=C[C@H](C1CCCC1)O[C@@H]2C	20.9*	9.0*	/	/	/	7.2	1.5	16.6	8.9*
COc1ccc(/C=N/NC(=O)Cc2csc(Nc3cccc(C(F)(F)F)c3)n2)cc1C	28.0*	12.6*	-3.4	0.3	-4.2	5.5	2.4	33.2*	20.2*
CCOc1cc(S(=O)(=O)Nc2cc(C)cc(C)c2)ccc1Cl	36.4*	19.8*	-4.6	-7.0	1.4	2.9	0.8	26.7*	14.7*
Cc1ccccc1Oc1cc(NC(=O)CCCn2nc(C)c([N+](=O)[O-])c2C)cc([N+](=O)[O-])c1	19.0	8.3	19.3	-2.5	2.3	/	/	/	/
Cc1cccc(-c2cccc3c4c([nH]c23)[C@@H]2C[C@H]3[C@@H](CN2CC4)[C@H](C)ON3C)c1	-41.6	-13.0	/	/	/	/	/	/	/
CC(=O)O[C@H]1CC[C@]2(C)C3CC[C@]4(C)[C@@H]([C@H](C)/C=C/[C@H](C)C(C)C)CC[C@H]4[C@@]34C=C[C@]2(C1)N(C(=O)c1ccccc1)O4 (some centres undefined)	-3.0	-0.9	/	/	/	/	/	/	/
